This is an account of results in PubChem BioAssay (NCATS).

Records with an inconclusive call do not appear. Some compounds were tested as several samples or in several runs, with calls that do not always agree. The source made the active and inactive calls. Calls come from the whole dose curve; as a rule, active = well fitted cell-killing curve with a large enough effect; inconclusive = small, poorly fitted or top-dose-only effect, or effect the other way; inactive = flat fitted curve, though single readings scatter.
% is set by controls: 0 for no effect and ±100 for the full control effect; potency is the fitted concentration of half-maximal effect.

In the assay the test system is C33A. The assay is described as follows: Primary qHTS to identify gynecologic anti-cancer compounds using libraries of approved drugs and bioactive compounds (AID 1345084). Note: nearly all actives have a fitted effect of over 55% in size. As to conditions: Gynecologic cancer cell panel viability, ATPlite luminescence, 48 h; series mostly up to 57.5 µM; activity change, negative = cytotoxicity: at the top concentration. In outline: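 Luminescence from the ATPlite ATP-monitoring reagent indicates viable cell number; lower signal means cytotoxicity. Cells received compound 16 h after seeding and were exposed for 48 h across five concentrations.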
For the compound `NC(=O)NC(=O)Cc1ccccc1`, the “activity change, negative = cytotoxicity” value is -4.62% (inactive). Still for that read-out and setting: the figure for `NC(=O)NNc1ccccc1` is -17.4% (inactive); for `N[C@H](C(=O)O)c1ccc(O)cc1` it is 9.32% [at 25.3 µM] (inactive); for `Nc1ccc(S(=O)(=O)NC(=O)c2ccccc2)cc1` it is 16.3% (inactive). The same measure, in the same setting: the figure for `CCN(CC)CCNC(=O)c1c(C)[nH]c(/C=C2\C(=O)Nc3ccc(F)cc32)c1C` is -17.1% (inactive). On to `N[C@H]1C(O)O[C@H](CO)[C@@H](O)[C@@H]1O` (stereo partly drawn), for which the “activity change, negative = cytotoxicity” value is -2.32% (inactive).

Turning to `O=S(=O)(O)NC1CCCCC1`, the “activity change, negative = cytotoxicity” value was 17.3% (inactive). Regarding `OC[C@H]1O[C@@H](O[C@@H]2[C@@H](CO)O[C@](O)(CO)[C@H]2O)[C@H](O)[C@@H](O)[C@H]1O`, the “activity change, negative = cytotoxicity” value was 0.907% (inactive). Regarding `CN(C)CCCO[C@@H]1[C@H]2OC(C)(C)O[C@H]2O[C@@H]1C(O)CO` (stereo partly drawn), the “activity change, negative = cytotoxicity” value was 10.1% (inactive). Still for that read-out and setting: the figure for `C[C@@H]1CC[C@@]2(OC1)O[C@H]1C[C@H]3[C@@H]4CC[C@H]5C[C@@H](O)CC[C@]5(C)[C@H]4CC(=O)[C@]3(C)[C@H]1[C@@H]2C` is -0.977% [at 6.55 µM] (inactive); for `CNCCCC1c2ccccc2C=Cc2ccccc21` it is -21.3% (inactive).

With `CC1=C(CC(=O)O)c2cc(F)ccc2/C1=C\c1ccc(S(C)=O)cc1` (stereo not drawn), the “activity change, negative = cytotoxicity” value was -0.0925% (inactive).

Turning to `CC(=O)O[C@@]12CO[C@@H]1C[C@H](O)[C@@]1(C)C(=O)[C@H](O)C3=C(C)[C@@H](OC(=O)[C@H](O)[C@@H](NC(=O)OC(C)(C)C)c4ccccc4)C[C@@](O)([C@@H](OC(=O)c4ccccc4)[C@H]21)C3(C)C`, the “activity change, negative = cytotoxicity” value is -6.16% (inactive).

As to `C[C@H]1O[C@@H](n2cc(F)c(=O)[nH]c2=O)[C@H](O)[C@@H]1O`, the “activity change, negative = cytotoxicity” value is 4.88% (inactive). Take `Cc1cc(N)c2ccccc2[n+]1CCCCCCCCCC[n+]1c(C)cc(N)c2ccccc21`: the “activity change, negative = cytotoxicity” value was -18.9% (inactive). For the compound `O=S(=O)(O)c1cc(I)c(O)c2ncccc12`, the “activity change, negative = cytotoxicity” value is 8.58% (inactive). Same read-out and setting: the figure for `CN1[C@@H]2CC(OC(=O)[C@H](CO)c3ccccc3)C[C@H]1[C@@H]1O[C@@H]12` (stereo partly drawn) is 13.1% (inactive); for `CC1(C)OC(=O)NC1=O` it is 2.18% (inactive).

On to `CCCCCCCCCCCCCCCCCCOCC(O)CO` (stereo not drawn), for which the “activity change, negative = cytotoxicity” value is 3.8% (inactive). Take `CC(=O)CCC(=O)O`: the “activity change, negative = cytotoxicity” value is 2.3% (inactive). On the same count and under the same terms, the same measure for `C=CCn1c(=O)n([C@@H]2O[C@H](CO)[C@@H](O)[C@H]2O)c2nc(N)[nH]c(=O)c21`: -1.82% (inactive); for `CC(=O)c1ccc2c(c1)N(CCCN(C)C)c1ccccc1S2`: -21.2% (inactive); for `CC1(C)CO[C@@H](CC(=O)O)CN1`: 4.04% (inactive).

Regarding `CC(=O)Oc1c(C)c(C)c2c(c1C)CC[C@@](C)(CCC[C@H](C)CCC[C@H](C)CCCC(C)C)O2`, the “activity change, negative = cytotoxicity” value was -7.22% (inactive). For the compound `COc1ccc2cc1Oc1ccc(cc1)C[C@H]1c3c(cc4c(c3Oc3cc5c(cc3OC)CCN(C)[C@@H]5C2)OCO4)CCN1C`, the Potency result is “inactive”.

With `C[C@H](N)[C@H](O)c1cccc(O)c1`, the “activity change, negative = cytotoxicity” value was -0.602% (inactive).

As to `COC(=O)C1=C(C)NC(C)=C(C(=O)OC)C1c1ccccc1[N+](=O)[O-]`, the “activity change, negative = cytotoxicity” value was 6.59% (inactive). The same measure, in the same setting: the figure for `Cc1cc(O)cc2c1O[C@](C)(CCC[C@H](C)CCC[C@H](C)CCCC(C)C)CC2` is 0.389% (inactive). For `CCN(CC)CCCC(C)Nc1c2ccc(Cl)cc2nc2ccc(OC)cc12` (stereo not drawn), the Potency is 12.6 µM (active) and inactive. Take `CCCCN(CCCC)CC(O)c1cc(Cl)cc2c1-c1ccc(Cl)cc1/C2=C/c1ccc(Cl)cc1` (stereo not drawn): the “activity change, negative = cytotoxicity” value is -14.6% (inactive). Turning to `CC(=O)NC(Cc1ccccc1)C(=O)O` (stereo not drawn), the Potency entry was “inactive”. With `CC(=O)OCC(=O)[C@@]1(O)CC[C@H]2[C@@H]3CCC4=CC(=O)CC[C@]4(C)[C@H]3C(=O)C[C@@]21C`, the “activity change, negative = cytotoxicity” value was 8.95% (inactive). On the same count and under the same terms, the same measure for `CC[C@@]1(c2ccccc2)NC(=O)N(C)C1=O`: -5.08% (inactive).
